Screening data: PubChem, National Center for Advancing Translational Sciences (NCATS)
This is a sample that favours compounds with a hit; in the whole collection about 11% have one here.
L3MBTL1 block: L3MBTL1 (human) inhibition. Potency, µM (top dose mostly 57.1 µM), most hits filed as inhibitors. AlphaScreen L3MBTL1–H3K9me1 peptide binding. Q9Y468. 230,000 compounds, 0.66% hits; note: nearly all actives have a fitted effect of over 60% in size
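AlphaScreen proximity signal between nickel-chelate acceptor and streptavidin donor beads (final 10 ug/mL) reports binding of 50 nM L3MBTL1 to 75 nM biotin-H3 K9me1 peptide; complex incubated with compounds 30 min at room temperature; cefsulodin titration as control.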
JMJD2A Tudor inh: blocks the human JMJD2A Tudor domain; 390,000 compounds, 4.4% hits; AID 504339; AlphaScreen JMJD2A-Tudor / H3K4me3 peptide binding; Potency, µM (top dose mostly 114 µM), hits mostly inhibitors; O75164; note: nearly all actives have a fitted effect of over 50% in size
G9a inh: G9a (human) methyltransferase inhibition. Q96KQ7. G9a H3K9 monomethylation, AlphaScreen, 2 h. Potency, µM (highest dose often 102 µM), hits mostly inhibitors. 350,000 compounds, 8.8% hits. AID 504332; note: nearly all actives have a fitted effect of over 75% in size
Target sequence (Q96KQ7 913-1193 limits assumed): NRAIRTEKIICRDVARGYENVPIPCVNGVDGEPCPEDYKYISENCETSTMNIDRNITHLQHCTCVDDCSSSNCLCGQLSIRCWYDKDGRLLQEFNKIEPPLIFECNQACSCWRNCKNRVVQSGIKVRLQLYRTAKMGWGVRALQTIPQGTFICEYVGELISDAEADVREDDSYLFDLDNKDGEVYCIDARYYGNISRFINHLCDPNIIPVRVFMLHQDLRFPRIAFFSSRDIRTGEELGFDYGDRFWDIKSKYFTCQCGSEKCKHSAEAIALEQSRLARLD
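Using a bead-based AlphaScreen, monomethylated H3K9 product from 2 h room-temperature reactions (G9a 20 nM, peptide 500 nM, SAM 20 uM) was detected with 0.5 ug/mL rabbit anti-H3K9me1 antibody.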
HP1b chromo inh: HP1-beta chromodomain-methylated histone interaction inhibition | AlphaScreen HP1-beta / biotin-H3K9me3 peptide binding | Potency, µM (top dose mostly 114 µM), hits mostly inhibitors | 390,000 compounds, 0.56% hits | AID 540317; note: nearly all actives have a fitted effect of over 70% in size
Target sequence (P83916 whole entry, looked up): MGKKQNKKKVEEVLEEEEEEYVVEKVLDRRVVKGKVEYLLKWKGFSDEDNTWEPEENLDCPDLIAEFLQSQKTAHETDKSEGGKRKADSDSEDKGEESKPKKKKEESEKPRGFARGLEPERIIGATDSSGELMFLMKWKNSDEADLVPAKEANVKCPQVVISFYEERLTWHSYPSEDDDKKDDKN
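AlphaScreen: HP1-beta (50 nM) preformed 30 min with biotin-H3(1-18)K9me3 peptide (50 nM) in PBS pH 7.4, 0.01% Tween-20. Compound added for 30 min at RT, then streptavidin donor/nickel chelate acceptor beads (10 ug/mL) for 30 min.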
BAZ2B block: inhibitors of human BAZ2B bromodomain. Q9UIF8. AlphaScreen BAZ2B-H3K14Ac peptide displacement. Potency, µM (top dose mostly 114 µM), usual class: inhibitors. 360,000 compounds, 4.4% hits. AID 504333; note: nearly all actives have a fitted effect of over 60% in size
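AlphaScreen displacement of biotin-H3(5-23)K14Ac peptide (50 nM final) from BAZ2B (50 nM final) in PBS pH 7.4, 0.01% Tween-20; complex preformed 30 min RT, then compounds (top 110 uM) 30 min RT, beads 20 min dark.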
PI5P4K alpha inh: PI5P4K alpha (human) kinase inhibition | P48426 | PI5P4Kalpha enzyme, ADP-Glo luminescence, 60 min; hits give low values | 330,000 compounds, 1.2% hits | max response, %; active = max response of -50% or lower; inconclusive = between -30% and -50%; inactive = -30% or higher; note: value at the top dose of about 77 µM
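Quantitative HTS of the MLSMR library against PI5P4Kalpha with substrate. ATP added last at 5 microM final; room temperature, 60 minutes. Remaining ATP depleted, ADP converted and read as luminescence.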
Hits are given with their value; n = inactive; u = inconclusive; x = no result shown; ! = not confirmed by another sample; [ ] = dose if it differs, or a comment. Unless noted, calls come from the whole dose curve; as a rule, active = well fitted inhibition curve with a large enough effect; inconclusive = small, poorly fitted or top-dose-only effect; inactive = no such curve, though single readings can be large or run the other way.

SMILES	L3MBTL1 block	JMJD2A Tudor inh	G9a inh	HP1b chromo inh	BAZ2B block	PI5P4K alpha inh
O=C(Oc1ccc(Br)cc1C(=S)N1CCCC1)c1ccccc1F	n	n	8.91µM	n	n	n
COCCCN1C(=O)C(=O)/C(=C(/O)c2ccc(S(=O)(=O)N3CCCCC3)cc2)C1c1ccc(F)cc1 (stereo unspecified)	x	n	n[0.0925 µM]	n	u	n
COc1cc(C(=S)N2CCOCC2)ccc1OC(=O)c1ccccc1[N+](=O)[O-]	n	u	x	n	n	n
O=C1c2ccccc2NC(c2ccccc2O)N1c1ccc(F)cc1 (stereo unspecified)	x	n	n	n	n	n
CCOc1ccc(CN(C)CC(=O)Nc2cccc3ccccc23)cc1OC	n	0.79µM	7.1µM	u	x	n
Nc1ccc2c(c1)C(=O)N(CCCCCC(=O)O)C2	n	n	n	n	n	n
O=C(O)c1ccc(-c2nc3ccccc3[nH]2)cc1	n	n	n	n	n	n
COc1ccc(CC(N)C(=O)N[C@H]2[C@@H](O)[C@H](n3cnc4c(N(C)C)ncnc43)O[C@@H]2CO)cc1 (stereo partly specified)	x	x	n	x	x	x
C#CCOCCOCCOCCNc1nc(N2CCN(C(=O)[C@H]([C@@H](C)CC)n3cc([C@@H](N)Cc4ccc(O)cc4)nn3)CC2)nc(N2CCN(C(=O)[C@H]([C@@H](C)CC)n3cc([C@@H](N)CC(C)C)nn3)CC2)n1	n	44.7µM	n	n	u	n
CC(NCC(O)COc1ccccc1)C1COc2ccccc2O1 (stereo unspecified)	x	n	n	n	n	n
CS(=O)(=O)N1CCC2(CCN(C(c3ccccc3)c3ccccc3)CC2)CC1	x	x	n[12.7 µM]	x	x	x
CC(C)c1ccc(CCNC(=O)CSC(=S)N2CCCC2)cc1	n	n	15.8µM	n	n	n
COc1ccc(S(=O)(=O)NCC(c2ccc(N(C)C)cc2)N2CCc3ccccc32)cc1F (stereo unspecified)	x	20µM	n[12.7 µM]	u	11µM	x
COC(=O)C1=C(C)N(Cc2ccccc2)C(=NCCc2cccnc2)N[C@H]1c1ccccc1	n	u	32µM!	n	56µM	n
O=C(COc1ccccc1)Nc1nnc(-c2ccc3c(c2)CCCC3)o1	n	n	n	n	n	n
COc1ccc(/C(O)=C2/C(=O)C(=O)N(c3ccccn3)C2c2cccc(Cl)c2)cc1 (stereo unspecified)	x	n	79µM	n	n	n
COc1cc(/C=C2\SC(=O)N(c3ccc(O)cc3)C2=O)cc(OC)c1OC	n	n	n[12.7 µM]	n	n	n
CCOCc1cnc(C)nc1NCC(=O)c1c(C)n(C)c2ccc(OC)cc12	n	n	14µM	n	50µM	n
O=C(Nc1nccs1)c1ccccn1	u	79µM	u	n	x	n
COCc1c(C(=O)N/N=C\c2ccccn2)nnn1-c1nonc1N	x	79µM	0.79µM	n	40µM	n
COc1cc(CNCc2ccncc2)cc(OC)c1OC	n[2.29 µM]	n	n[0.501 µM]	n	n	n
CN(C)S(=O)(=O)c1cccc(NC(=O)c2ccc(N3CCCC3=O)cc2)c1	n	n	x	n	x	n
CCOC(=O)N1CCC(N2CCN(c3ccccc3)CC2)CC1	n	n	n	n	n	n
O=C(COc1ccc(Cl)cc1Cl)NCC1(N2CCOCC2)CCCCC1	n	n	x	n	x	n
O=S(=O)(c1ccccc1)c1nc(-c2ccco2)oc1NCc1ccccc1	x	n	35µM	n	n	x
SMILES	L3MBTL1 block	JMJD2A Tudor inh	G9a inh	HP1b chromo inh	BAZ2B block	PI5P4K alpha inh
CN1/C(=C\C(=S)NC(=O)c2cccc(Br)c2)C(C)(C)c2ccccc21	n	20µM	14.1µM	u	10µM	n
COc1ccccc1C1C2=C(N=c3s/c(=C/c4cccc(OCC(=O)O)c4)c(=O)n31)c1ccccc1CC2 (stereo unspecified)	n	35µM	14µM	u	50µM	u
COCCC(=O)Nc1ccc2c(c1)CN(C(=O)c1ccc(CSC)o1)CC2	n	n	50µM	n	n	n
Clc1ccc(C2=CC(c3ccco3)n3ncnc3N2)cc1 (stereo unspecified)	n	u	8.9µM	n	u	n
CC1=CCC(C(C)(C)O)CC1 (stereo unspecified)	x	x	n	x	x	x
COc1cccc(C(=O)NCC(=O)OCc2cc(=O)n3c(C)csc3n2)c1	x	n	n	n	n	x
CCc1ccccc1NC(=O)C1CCN(C(=O)N2CC(C)Oc3ccc(Cl)cc32)CC1 (stereo unspecified)	x	u	u	u	n	x
Cc1ccc(NC(=O)CSc2nnc(-c3ccccn3)n2N)cc1F	n	n	n	n	n	n
COCCCNC(=O)c1ccc(Cn2c(=O)c3ccccc3n(Cc3c(C)cc(C)cc3C)c2=O)cc1	x	n	n	n	n	x
N#Cc1cccc(OC2=NS(=O)(=O)c3ccccc32)c1	x	35µM	x	x	x	x
Cc1cc(NCc2ccc(Cl)cc2)n2cnnc2n1	x	n	n	n	n	x
CCCc1cc(=O)[nH]c(SCC(=O)N(CCOC)c2c(N)n(Cc3ccccc3)c(=O)[nH]c2=O)n1	n	n	50.1µM	n	n	n
COc1ccc(C2CC(=O)c3cc(-c4nc(-c5cccc([N+](=O)[O-])c5)cs4)c(=O)n(-c4ccccc4)c3C2)cc1 (stereo unspecified)	x	n	n	n	n	x
COc1cc(OC)c(OC)cc1/C=N/Nc1ccc(Cl)nn1	x	n	n	n	n	n
COc1cccc(/C=N/N2CCN(c3ccncc3S(=O)(=O)N3CCCCC3)CC2)c1	n	u	50µM	u	40µM	n
CC(=O)Nc1ccc2c(=O)n(-c3ccccc3)sc2c1	x	x	x	x	x	-104.9
O=C1c2ccccc2C(=O)C1Cc1cccc2ccccc12	x	u	50µM	n	u	x
Cc1cccc(OCC(=O)Nc2ccc3c(c2)nc(CCNC(=O)c2ccco2)n3C)c1	x	n	n	n	n	x
Cc1cc(C)c(C#N)c(SCc2ccc(F)cc2)n1	n	n	n	n	n	n
CN(Cc1ccccc1)C(=S)NC(=O)c1ccc(-c2ccccc2)cc1	n	n	n	n	n	n
CN(CCCNC(=O)c1cn(C)c2ccc(S(=O)(=O)N(C)C)cc2c1=O)c1ccccc1	n	u	50µM	n	u	n
C=CCn1c(SCC(=O)N(CC)C2CCS(=O)(=O)C2)nc2cc(C(=O)O)ccc2c1=O (stereo unspecified)	n	n	n[12.7 µM]	n	n	-64
CN1CCN(CCOc2ccc(-c3ccccc3)cc2)CC1	x	n	50.1µM	n	u	n
CCc1cc(-c2n[nH]c(CCC(=O)O)c2-c2nc3ccccc3n2C)c(O)cc1O	x	n	7.1µM	n	n	n
Cc1oc2ncn(C)c(=O)c2c1C(=O)N1CCN(c2ccc(Cl)cc2)CC1	x	n	n	n	n	x
